# High-throughput results from PubChem.
# Tau ThT inhib – qHTS for Inhibitors of Tau Fibril Formation, Thioflavin T Binding | Potency, µM (doses to about 57.4 µM), without a hit: at the highest dose activity, negative = inhibition, actives largely listed as inhibitors | Microtubule-associated protein tau (Homo sapiens), P10636 | actives 2.1% (n = 270,000) | recombinant tau K18 P301L, heparin-induced fibrillization, ThT fluorescence; further: potency means the concentration at half of the fitted maximal effect; nearly all actives have a fitted effect of over 55% in size
# Target sequence (P10636 561-689 P618L limits assumed): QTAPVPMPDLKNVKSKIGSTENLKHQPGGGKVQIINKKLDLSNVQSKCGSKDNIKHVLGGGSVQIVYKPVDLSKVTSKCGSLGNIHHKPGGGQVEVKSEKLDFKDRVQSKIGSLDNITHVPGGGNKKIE
#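 Using a mix of unlabeled (15 uM) and Alexa 594-labeled (0.24 uM) tau K18 P301L, heparin-triggered fibrillization over 6 hr at 37 C was scored by ThT fluorescence.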
# Tau fibril FP – qHTS for Inhibitors of Tau Fibril Formation, Fluorescence Polarization; K18 P301L tau heparin fibrillization, Alexa594 FP, 6 h; Microtubule-associated protein tau (Homo sapiens), P10636; AID 1468, 2008; Potency, µM (doses to about 57.7 µM), for the others: top-dose activity, negative = inhibition, usual class: inhibitors; actives 0.39% (n = 280,000); further: potency means the concentration at half of the fitted maximal effect; nearly all actives have a fitted effect of over 55% in size
#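 Recombinant K18 P301L […], labeled with Alexa 594 at 0.24 uM over 15 uM unlabeled; heparin inducer 20 uM final; 37 C, 6 hr; FP endpoint.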
# Sfp inh – qHTS Assay for Inhibitors of Bacillus subtilis Sfp phosphopantetheinyl transferase (PPTase). Potency, µM, inactives show largest response in the series, negative = inhibition, actives largely listed as inhibitors. AID 1490, 2009. actives 3.5% (n = 310,000). 4'-phosphopantetheinyl transferase ffp (Bacillus subtilis), Q9F4F7. Biochemical Sfp PPTase activity, qHTS;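 further: the enzyme is Sfp with the accession as filed and its product quenches rhodamine fluorescence; potency means the concentration at half of the fitted maximal effect; 0% = enzyme reaction without inhibitor and -100% = no enzyme wells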
#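 Step 1, compound plus 15 nM Sfp-PPTase, 15 min, room temperature. Step 2, add rhodamine-CoA (5 uM) and BHQ-2-YbbR (12.5 uM). Step 3, read 525/598 nm fluorescence at 0 and 30 min.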
# Coupling enz – qHTS Assay for Inhibitors of Fructose-1,6-bisphosphate Aldolase from Giardia Lamblia: Coupling assay counterscreen. AID 2472, 2010. coupling enzyme system counterscreen, AmpLite Red fluorescence. activity change, negative = inhibition, % at 58.2 µM, hits read low. actives 0.67% (n = 290,000); in the data active means activity change below about -30%
#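 Counterscreen of the coupled detection system alone, without aldolase: glyceraldehyde-3-phosphate coupling enzymes plus AmpLite Red readout. Compounds at 57.5 uM final, 10 min RT preincubation, 20 min RT reaction, fluorescence 525/598 nm.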
# Tau fluor counter – Counterscreen qHTS for Inhibitors of Tau Fibril Formation, Fluorescence Polarization; tau K18 P301L Alexa594 fluorescence, heparin fibrillization; Potency, µM (top dose mostly 57.7 µM), without a hit: at the highest dose activity change, negative = decrease; actives 0.93% (n = 280,000); AID 1463, 2008; further: potency means the concentration at half of the fitted maximal effect; nearly all actives have a fitted effect of over 55% in size
#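 Human tau K18 P301L (15 uM unlabeled, 0.24 uM Alexa 594-labeled) in 100 mM sodium acetate pH 7 with 20 uM heparin, 6 hr at 37 C. ThT 30 uM added, 1 hr ambient; Alexa 594 FP and total fluorescence read at 555/632 nm.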
# G9a inh – qHTS Assay for Inhibitors of Histone Lysine Methyltransferase G9a. Histone-lysine N-methyltransferase EHMT2 (Homo sapiens), Q96KQ7. Potency, µM (top dose mostly 102 µM), for inactives: top-dose activity, negative = inhibition, hits mostly inhibitors. G9a H3K9 monomethylation, AlphaScreen, 2 h. actives 8.8% (n = 350,000); further: potency means the concentration at half of the fitted maximal effect; nearly all actives have a fitted effect of over 75% in size
# Target sequence (Q96KQ7 913-1193 limits assumed): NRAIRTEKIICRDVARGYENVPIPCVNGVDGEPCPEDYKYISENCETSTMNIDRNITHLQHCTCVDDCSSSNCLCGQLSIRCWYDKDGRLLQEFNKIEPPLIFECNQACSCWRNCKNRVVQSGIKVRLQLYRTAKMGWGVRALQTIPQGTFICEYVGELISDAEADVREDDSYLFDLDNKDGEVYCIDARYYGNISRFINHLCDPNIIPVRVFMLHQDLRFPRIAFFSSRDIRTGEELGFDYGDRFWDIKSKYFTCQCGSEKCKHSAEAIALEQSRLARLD
#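 Step 1: enzyme (final 20 nM) with compound, 15 min RT. Step 2: substrate peptide 500 nM and SAM 20 uM, 2 h RT. Step 3: anti-H3K9me1 antibody and AlphaScreen beads, 10 min, then plate read.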
# Active calls of the source: *; ? = inconclusive; . = not tested or not shown; ! = not active in a repeat; [ ] = another dose, or the depositor's remark. An excerpt weighted towards active compounds, which were near 11% of everything screened. Unless noted, the call rests on the fitted dose curve; in most records, active means well fitted curve in the direction sought with a large enough effect; inconclusive means small, poorly fitted or top-dose-only effect, or another doubt; inactive means no such curve, though single readings can be large; an effect the other way counts as inactive or inconclusive. Unless noted, on the % scale 0 is the no-effect control and ±100 the full control effect.
SMILES,Tau ThT inhib,Tau fibril FP,Sfp inh,Coupling enz,Tau fluor counter,G9a inh
COc1ccc(-c2nnnn2-c2ccc(F)cc2F)cc1,-3.2%,3.9%,21.4%,-0.8,1.8%,21.6%[59 µM]
Cc1[nH]c2ccccc2c1CN1CCc2ccccc2C1,?,14.9%,-21.7%,0.4,?,12.6µM*
COc1ccc(OC)c2c1cc(C(=O)N[C@H](C(=O)N1CCC(C(=O)O)CC1)C(C)C)n2C,.,.,-6.3%,-9.2,.,?
COc1ccc(C(=O)Oc2cc(C(=S)N3CCOCC3)ccc2OC)cc1,.,.,-4.6%,3.2,.,31.6µM*
CNCc1cn2cc(Cl)ccc2n1,-6.3%,2.5%,-3.2%,0.7,-1.8%,-10.5%
COc1cc(/C=N\NC(=O)c2ccc(C)nc2)ccc1OC(=O)c1cccc(F)c1,.,.,20.8%,0.2,.,?
CCc1cc(=O)oc2cc(C)c(CN3CCCCC3)c(O)c12,-15.3%,0.0%,-17.7%,-0.3,3.2%,-25.3%[59 µM]
CN(CC(=O)Nc1ccc(F)cc1)C(=O)COC(=O)C1CCN(c2ccc(C(F)(F)F)cn2)CC1,.,.,.,.,.,79.4µM*
O=C(/C=C/c1ccco1)OCn1nnc2ccccc2c1=O,-9.1%,-8.6%,-72.3%,2.5,-7.0%,35.5µM*
N#Cc1ccc(C(=O)OCC(=O)Nc2ccc(S(N)(=O)=O)cc2)cc1,-6.4%,4.6%,-2.1%,1.0,1.4%,-35.5%[12.7 µM]
COC(=O)c1ccc(OS(=O)(=O)c2ccc(NC(C)=O)cc2)cc1,0.1%,-9.9%,-2.9%,6.8,-11.2%,-2.9%[59 µM]
C=CCN1/C(=C2/SC(=S)N(C)C2=O)Sc2ccccc21,.,.,-12.2%,-1.2,.,39.8µM*
COc1ccccc1N1CCN(C(=O)Cn2ncc3c(=O)oc4ccccc4c32)CC1,-7.7%,-1.9%,.,.,-8.4%,-3.3%[59 µM]
Cc1ccc(C(=O)N2CCN(S(=O)(=O)c3cc(Br)ccc3Br)CC2)o1,.,.,-3.3%,3.6,.,?
N#C/C(=C/c1ccc(F)cc1)C(N)=S,?,-3.4%,35.5µM*,1.3,-12.1%,5.62µM*
O=C1C2CCCN2C(c2cccc(Br)c2)N1c1ccc(F)cc1 (stereo not given),-13.1%,3.0%,-20.5%,0.3,-11.9%,70.8µM*
Cc1ccc(C2=NNC3(CCOC(C)(C)C3)S2)cc1 (stereo not given),?,9.6%,-1.1%,-3.3,-3.4%,28.2µM*
Cc1cccc(NS(=O)(=O)c2ccc3[nH]c(=O)cc(C(=O)OC(C)C(=O)Nc4ccc([N+](=O)[O-])cc4)c3c2)c1 (stereo not given),?,?,14.6%,-2.2,?,44.7µM*
O=C(CCC(=O)Nc1ccccc1Cl)N/N=C/c1ccccc1,-5.6%,-1.6%,-2.4%,-47.0*,-6.5%,7.6%[59 µM]
O=C(O)c1ccccc1-c1ccc(/C=C2\SC(=O)N(c3ccccc3)C2=O)o1,.,.,-14.9%,9.4,.,7.08µM*
O=C(Nc1nnc(S(=O)(=O)N2CCCCCC2)s1)c1ccccc1,14.1µM*,1.0%,9.7%,-9.2,?,15.8µM*!
CCn1c2ccccc2c2cc(NC(=O)COC(=O)c3cc(Cl)c(N)cc3OC)ccc21,?,3.5%,?,-0.6,10µM*[quencher],-16.3%[59 µM]
CCCOc1ccc(/C=N/Nc2ccccn2)cc1OC,-16.8%,6.8%,?,3.8,-14.9%,-2.4%
COCCCNC(=O)c1ccc(Cn2c(=O)c3ccccc3n(Cc3c(C)cc(C)cc3C)c2=O)cc1,6.7%,-3.1%,.,.,4.6%,4.3%[59 µM]
Cc1cccc(Cn2c(C)c(C)c3cc(C(=O)NCCN4CCOCC4)ccc32)c1,.,.,-2.1%,0.4,.,39.8µM*
SMILES,Tau ThT inhib,Tau fibril FP,Sfp inh,Coupling enz,Tau fluor counter,G9a inh
O=C(Nc1nc(-c2cccs2)cs1)C1=COCCO1,?,7.9%,-15.1%,-4.9,-25.4%,10.0%
COc1ccc(OCCN(C)Cc2ccccc2)cc1,-1.4%,-0.3%,1.3%,3.3,-1.9%,?
CCOc1ccc(CN(C)C(=O)[C@H](Cc2ccccc2)NC(=O)OCc2ccccc2)cc1OC,.,.,2.3%,0.0,.,-0.5%
COCCNC(=O)/C(C#N)=C/c1ccc(O)cc1,.,2.5%,7.0%,6.7,-26.1%,.
COc1ccccc1CNC(=O)c1oc2c(c1C)-c1nn(Cc3ccc(Cl)cc3)cc1CC2,-5.1%,-4.8%,.,.,?,-6.3%[59 µM]
OC1CCCN(CC(O)c2ccccc2)C1 (stereo not given),-10.9%,-3.4%,?,-0.2,-7.5%,3.16µM*
COc1cccc(CN2C(=O)c3ccccc3Sc3ccc(C(=O)N(C)Cc4ccccc4)cc32)c1,-11.3%,-1.4%,.,.,-19.3%,-26.2%[59 µM]
CC1CCC/C(=N\NS(=O)(=O)c2ccccc2)C1 (stereo not given),-8.5%,2.7%,7.3%,0.2,3.7%,31.6µM*
S=C(Nc1cccnc1)NC1CCCCCCC1,2.6%,-6.0%,2.6%,0.6,-8.7%,14.0%[59 µM]
COc1ccccc1NC(=O)COC(=O)c1cc2c(s1)CCC2,.,.,.,.,.,44.7µM*
COC(=O)N1C(c2ccccc2)=Cc2ccccc2C1C1(C(=O)OC)CCCC1=O (stereo not given),5.8%,-3.0%,-1.5%,6.2,1.1%,.
COc1ccc(NC(=O)C(C)n2nnc3sc(-c4ccccc4)cc3c2=O)cc1Cl (stereo not given),14.1µM*,?,.,.,?,2.82µM*
COc1ccccc1NS(=O)(=O)c1ccc2oc(N)nc2c1,.,.,?,-5.4,.,25.1µM*
CCOCCCNC(=O)/C(C#N)=C/c1cc(OC)c(O)c([N+](=O)[O-])c1,14.1µM*,9.9%,-24.2%,-4.1,-10.8%,50.1µM*
CCN(C(=O)c1cnc2ccc(C)cn2c1=O)c1ccccc1,3.9%,-17.2%,.,.,-0.2%,-0.3%[59 µM]
COc1cccc(CNC(=O)COc2ccc(C(=O)c3ccccc3)cc2)c1,.,.,-2.5%,-0.6,.,19.4%
O=C(Nc1ccc(F)c(S(=O)(=O)N2CCOCC2)c1)C1CCCCC1,.,.,.,.,.,0.0%[12.7 µM]
